This excerpt belongs to a sample that is enriched for hits.
RBX1-CUL1 inh: human ROC1-CUL1 E3 ligase inhibition | inhibition, % at 10 µM | AID 1347404 | in vitro K48 di-Ub FRET, acceptor:donor ratio, 45 min | 0.6% of 140,000 active | P62877+Q13616; in the data active means inhibition above about 25%
Starred values were filed as active, the others as inactive.

SMILES	RBX1-CUL1 inh
O=C1NC(=O)C(Br)(Br)C(=O)N1Cc1ccccc1	76*
CCCN1CCN(C(=O)Cc2ccc(C)cc2)CC1	-2
Cc1cc(/C=C2\C(=O)NC(=O)N(Cc3ccccc3)C2=O)c(C)n1-c1ccc(Cl)c(C(=O)O)c1	36*
Cc1cc(C=C2C(=O)NC(=S)NC2=O)c(C)n1-c1cccc(C(F)(F)F)c1	26*
CCOC(=O)c1c(CN2CCC(C(=O)OCC)(c3ccccc3)CC2)n(-c2ccccc2)c2ccc(O)cc12	0
CCOC(=O)C1C(=N)Oc2c(c(C)nn2-c2ccccc2)C12C(=O)N(c1ccccc1)N=C2C (stereo unspecified)	5
CCCCOC(=O)c1cc(-c2ccc(C=C3C(=O)NC(=O)NC3=O)o2)ccc1Cl	98*
COc1ccc(C=C2C(=O)NC(=S)NC2=O)cc1OC(=O)c1ccccc1	1
CCOC(=O)[C@]12C[C@H](c3ccccc3)[C@@]1(C(=O)OCC)NC(=O)C2=O	4
O=C1NC(=S)NC(=O)C1=Cc1c(Cl)cccc1Cl	3
O=C1N(CC2CCC2)CCCC1(O)CN1CC=C(c2ccccc2)CC1 (stereo unspecified)	7
COCCOC(=O)C1C(=N)OC2=C(C(=O)CC(C)(C)C2)C12C(=O)Nc1ccc(Br)cc12 (stereo unspecified)	12
CCCc1noc(CN2CCCC(C(=O)c3nccn3C)C2)n1 (stereo unspecified)	11
CC(C)Oc1cccc(C(=O)C2CCCN(CCCn3cccn3)C2)c1 (stereo unspecified)	3
Cc1ccc(OCCn2c(C)c(C=C3C(=O)NC(=S)NC3=O)c3ccccc32)c(C)c1	6
CCOc1ccc(N2C(=O)/C(=C/c3ccc(CN(CCC#N)S(C)(=O)=O)o3)C(=O)NC2=S)cc1	24
O=C1NC(=S)NC(=O)C1=Cc1cn(Cc2ccc(Cl)cc2Cl)c2ccccc12	1
CC(C)N1C(=O)/C(=C/C=C/c2ccco2)C(=O)N(Cc2ccco2)C1=O	-4
CNC(=O)Oc1c(Br)cc2sc(=O)oc2c1Br	34*
C=CC1CN2CCC1CC2C(=O)c1ccnc2ccccc12 (stereo unspecified)	7
COc1cc(CN2CCN(C(=O)Cc3ccccc3)CC2)cc(OC)c1OC	6
C=CCN1C(=O)/C(=C/c2ccc(Br)s2)C(=O)NC1=S	1
C=CCOC(=O)C1=C(C)OC(=N)C(C#N)C12C(=O)Nc1ccccc12 (stereo unspecified)	-6
COc1ccc(-n2cccc2C=C2C(=O)NC(=O)NC2=O)cc1	14
Clc1ccc2c(c1)C(c1ccccc1Cl)=NCc1nnc(CSCc3cccnc3)n1-2	6
